What all share (experiment): DAPPL (digital affinity profiling via proximity ligation, sequencing); 10 mM Tris-HCl pH 7.5, 50 mM NaCl, 1 mM DTT, 4% glycerol, room temperature, 30 min; GST-TFs on glutathione beads, 16-mer random dsDNA library, 0.1% formaldehyde crosslink after washing; high values mean tight binding
For one assay, the target named is T1, FLI1 (Homo sapiens, UniProt Q01543 1-452).
T1 sequence: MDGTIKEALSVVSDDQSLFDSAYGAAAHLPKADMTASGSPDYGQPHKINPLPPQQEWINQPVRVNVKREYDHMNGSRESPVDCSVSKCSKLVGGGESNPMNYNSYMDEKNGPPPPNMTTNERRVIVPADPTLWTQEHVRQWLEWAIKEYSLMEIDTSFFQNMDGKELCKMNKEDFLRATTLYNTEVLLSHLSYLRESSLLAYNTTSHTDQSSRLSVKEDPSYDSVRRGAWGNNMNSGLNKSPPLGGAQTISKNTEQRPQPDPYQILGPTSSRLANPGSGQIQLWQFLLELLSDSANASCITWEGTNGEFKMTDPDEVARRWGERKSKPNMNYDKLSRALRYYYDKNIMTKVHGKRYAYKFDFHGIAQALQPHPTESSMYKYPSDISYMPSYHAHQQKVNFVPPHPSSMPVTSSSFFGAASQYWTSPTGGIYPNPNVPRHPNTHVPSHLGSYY
Particulars: protein: recombinant; tags: N-terminal GST; dsDNA, one strand shown. The gist of the method:
(§1)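 After expression in yeast as GST fusions, human transcription factors were bound to glutathione beads, DNA-barcoded and mixed with a tag-only sample. The pools were incubated with 200 nmole of a 16-mer random double-stranded DNA library in Tris/NaCl/DTT/glycerol buffer (30 min, room temperature), washed and crosslinked with 0.1% formaldehyde. Proximity ligation with BsaI/T4 ligase ran for 1 h at 37 °C, before PCR amplification and sequencing on an Illumina NextSeq500. Binding signal is a hexamer's read frequency for a factor divided by its frequency for the tag-only sample.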

For another assay, the target named is T2, ELK1 (Homo sapiens, UniProt P19419 1-428).
T2 sequence: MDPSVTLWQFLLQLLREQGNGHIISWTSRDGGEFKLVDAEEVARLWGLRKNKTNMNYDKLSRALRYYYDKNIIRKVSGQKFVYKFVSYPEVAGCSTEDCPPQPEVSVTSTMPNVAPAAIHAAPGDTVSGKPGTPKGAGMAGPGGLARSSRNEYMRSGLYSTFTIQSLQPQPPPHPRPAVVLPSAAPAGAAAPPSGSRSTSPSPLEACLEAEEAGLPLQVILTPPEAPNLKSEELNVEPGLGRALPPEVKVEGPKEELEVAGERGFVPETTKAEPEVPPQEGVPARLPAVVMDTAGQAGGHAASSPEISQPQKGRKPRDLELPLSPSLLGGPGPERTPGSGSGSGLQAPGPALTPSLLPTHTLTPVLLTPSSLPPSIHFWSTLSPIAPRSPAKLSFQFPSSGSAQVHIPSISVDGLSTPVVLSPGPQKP
The settings on record: protein: recombinant; tags: N-terminal GST; dsDNA, one strand shown. The gist of the method:
as §1

For a further assay, the target named is T3, GABPA (Homo sapiens, UniProt Q06546 1-454).
T3 sequence: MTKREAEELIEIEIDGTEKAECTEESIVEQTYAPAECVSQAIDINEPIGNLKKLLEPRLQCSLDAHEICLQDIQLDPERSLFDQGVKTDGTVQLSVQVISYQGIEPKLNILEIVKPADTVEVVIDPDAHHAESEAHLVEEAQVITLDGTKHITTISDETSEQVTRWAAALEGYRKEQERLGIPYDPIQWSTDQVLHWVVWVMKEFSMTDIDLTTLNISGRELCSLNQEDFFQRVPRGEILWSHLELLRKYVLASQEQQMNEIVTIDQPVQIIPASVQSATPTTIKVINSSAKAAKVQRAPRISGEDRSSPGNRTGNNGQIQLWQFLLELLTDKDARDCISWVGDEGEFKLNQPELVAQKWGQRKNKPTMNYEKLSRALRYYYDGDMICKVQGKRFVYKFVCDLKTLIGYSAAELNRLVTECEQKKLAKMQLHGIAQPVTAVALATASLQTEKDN
Particulars: protein: recombinant; tags: N-terminal GST; dsDNA, one strand shown. The gist of the method: as §1

A further assay has as its target T4, ERG (Homo sapiens, UniProt P11308 1-479).
T4 sequence: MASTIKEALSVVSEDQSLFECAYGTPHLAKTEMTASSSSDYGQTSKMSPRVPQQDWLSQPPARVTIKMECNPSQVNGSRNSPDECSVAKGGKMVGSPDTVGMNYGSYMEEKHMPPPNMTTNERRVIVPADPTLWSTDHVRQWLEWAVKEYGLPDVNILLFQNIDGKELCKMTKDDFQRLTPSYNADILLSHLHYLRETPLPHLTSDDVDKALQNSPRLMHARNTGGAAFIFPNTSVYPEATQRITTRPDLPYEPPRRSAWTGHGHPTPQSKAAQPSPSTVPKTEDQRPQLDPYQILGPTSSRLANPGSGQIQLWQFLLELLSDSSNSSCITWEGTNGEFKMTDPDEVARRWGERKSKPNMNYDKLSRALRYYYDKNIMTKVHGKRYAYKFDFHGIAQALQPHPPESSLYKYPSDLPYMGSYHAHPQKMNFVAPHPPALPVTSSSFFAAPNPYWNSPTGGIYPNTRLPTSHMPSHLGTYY
The settings on record: protein: recombinant; tags: N-terminal GST; dsDNA, one strand shown. A digest of the protocol:
as §1

A further assay addresses ELF1 (Homo sapiens, UniProt P32519 1-619). Particulars: protein: recombinant; tags: N-terminal GST; dsDNA, one strand shown. A digest of the protocol:
as §1

In another assay the target is T5, EHF (Homo sapiens, UniProt Q9NZC4 1-300).
T5 sequence: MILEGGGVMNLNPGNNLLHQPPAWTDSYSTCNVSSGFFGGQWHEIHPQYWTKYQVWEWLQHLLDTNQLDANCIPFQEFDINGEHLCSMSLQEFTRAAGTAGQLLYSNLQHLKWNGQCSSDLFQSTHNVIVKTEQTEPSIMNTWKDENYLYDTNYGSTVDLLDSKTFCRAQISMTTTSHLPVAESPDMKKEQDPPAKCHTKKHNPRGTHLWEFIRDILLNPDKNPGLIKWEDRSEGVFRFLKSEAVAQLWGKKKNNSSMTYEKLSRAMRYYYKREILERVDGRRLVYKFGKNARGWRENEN
The settings on record: protein: recombinant; tags: N-terminal GST; dsDNA, one strand shown. A digest of the protocol:
as §1

Another assay concerns the target SPI1 (Homo sapiens, UniProt P17947 1-270). Particulars: protein: recombinant; tags: N-terminal GST; dsDNA, one strand shown. A digest of the protocol:
as §1

The next assay has as its target SPIB (Homo sapiens, UniProt Q01892 1-262). The settings on record: protein: recombinant; tags: N-terminal GST; dsDNA, one strand shown. A digest of the protocol: as §1
In another assay the target is T6, ELK3 (Homo sapiens, UniProt P41970 1-407).
T6 sequence: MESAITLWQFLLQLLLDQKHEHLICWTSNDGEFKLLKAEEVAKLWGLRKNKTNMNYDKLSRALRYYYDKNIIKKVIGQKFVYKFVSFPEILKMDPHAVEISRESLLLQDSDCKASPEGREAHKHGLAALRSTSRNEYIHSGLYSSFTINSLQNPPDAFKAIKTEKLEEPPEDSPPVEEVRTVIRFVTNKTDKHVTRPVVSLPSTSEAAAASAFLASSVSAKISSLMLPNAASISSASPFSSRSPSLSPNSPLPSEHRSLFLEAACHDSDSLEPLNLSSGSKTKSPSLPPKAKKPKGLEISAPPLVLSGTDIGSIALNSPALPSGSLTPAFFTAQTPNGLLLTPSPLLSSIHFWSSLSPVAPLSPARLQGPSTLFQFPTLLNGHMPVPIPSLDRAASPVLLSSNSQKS
Particulars: protein: recombinant; tags: N-terminal GST; dsDNA, one strand shown. The gist of the method:
as §1

In a further assay the target is T7, FEV (Homo sapiens, UniProt Q99581 1-238).
T7 sequence: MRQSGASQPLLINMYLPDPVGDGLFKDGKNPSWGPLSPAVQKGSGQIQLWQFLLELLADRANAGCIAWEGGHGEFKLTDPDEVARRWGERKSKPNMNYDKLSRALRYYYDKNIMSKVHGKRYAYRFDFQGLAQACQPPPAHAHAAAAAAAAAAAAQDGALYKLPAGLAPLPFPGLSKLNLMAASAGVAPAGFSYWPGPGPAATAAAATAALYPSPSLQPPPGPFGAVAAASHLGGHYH
The settings on record: protein: recombinant; tags: N-terminal GST; dsDNA, one strand shown. A digest of the protocol:
as §1

In the next assay the target is ETV5 (Homo sapiens, UniProt P41161 1-510). The settings on record: protein: recombinant; tags: N-terminal GST; dsDNA, one strand shown. A digest of the protocol:
as §1

The target in another assay is HSF1 (Homo sapiens, UniProt Q00613 1-529). The settings on record: protein: recombinant; tags: N-terminal GST; chain copies: 3; dsDNA, one strand shown. A digest of the protocol:
as §1

Another assay deals with T8, SPIC (Homo sapiens, UniProt Q8N5J4 1-248).
T8 sequence: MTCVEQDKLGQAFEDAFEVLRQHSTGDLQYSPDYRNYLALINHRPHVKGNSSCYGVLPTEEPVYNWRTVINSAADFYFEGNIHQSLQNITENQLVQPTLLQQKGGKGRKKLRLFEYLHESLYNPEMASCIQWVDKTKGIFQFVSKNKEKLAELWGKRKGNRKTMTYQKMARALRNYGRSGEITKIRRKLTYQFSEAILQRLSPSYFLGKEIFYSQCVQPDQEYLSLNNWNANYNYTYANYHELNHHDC
Particulars: protein: recombinant; tags: N-terminal GST; dsDNA, one strand shown. The gist of the method:
as §1

Another assay addresses ELF4 (Homo sapiens, UniProt Q99607 1-663). The settings on record: protein: recombinant; tags: N-terminal GST; dsDNA, one strand shown. The gist of the method:
as §1

A further assay deals with T9, ELK4 (Homo sapiens, UniProt P28324-2 1-405).
T9 sequence: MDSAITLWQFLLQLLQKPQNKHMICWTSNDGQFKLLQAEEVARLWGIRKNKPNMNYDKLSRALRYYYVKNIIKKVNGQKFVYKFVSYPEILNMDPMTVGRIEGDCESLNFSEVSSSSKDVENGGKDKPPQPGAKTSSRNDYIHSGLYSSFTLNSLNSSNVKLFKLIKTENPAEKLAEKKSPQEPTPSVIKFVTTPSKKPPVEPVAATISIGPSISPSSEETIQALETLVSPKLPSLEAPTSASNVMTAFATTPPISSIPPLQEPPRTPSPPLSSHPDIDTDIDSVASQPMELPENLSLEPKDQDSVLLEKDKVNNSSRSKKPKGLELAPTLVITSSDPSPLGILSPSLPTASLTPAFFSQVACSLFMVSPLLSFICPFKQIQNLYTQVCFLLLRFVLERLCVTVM
Particulars: protein: recombinant; tags: N-terminal GST; dsDNA, one strand shown. The gist of the method: as §1

Another assay deals with T10, ETV2 (Homo sapiens, UniProt O00321 1-342).
T10 sequence: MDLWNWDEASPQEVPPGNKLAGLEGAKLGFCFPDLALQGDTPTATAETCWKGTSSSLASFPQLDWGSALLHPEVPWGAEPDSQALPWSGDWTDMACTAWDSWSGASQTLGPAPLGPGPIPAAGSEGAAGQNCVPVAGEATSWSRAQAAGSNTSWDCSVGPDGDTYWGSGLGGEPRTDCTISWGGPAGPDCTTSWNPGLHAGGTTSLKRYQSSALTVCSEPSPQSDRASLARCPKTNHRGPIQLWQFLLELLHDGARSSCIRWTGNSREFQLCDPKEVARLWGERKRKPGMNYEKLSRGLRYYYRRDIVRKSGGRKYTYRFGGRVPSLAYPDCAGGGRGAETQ
Particulars: protein: recombinant; tags: N-terminal GST; dsDNA, one strand shown. The gist of the method: as §1

For a further assay, the target named is T11, ELF3 (Homo sapiens, UniProt P78545 1-371).
T11 sequence: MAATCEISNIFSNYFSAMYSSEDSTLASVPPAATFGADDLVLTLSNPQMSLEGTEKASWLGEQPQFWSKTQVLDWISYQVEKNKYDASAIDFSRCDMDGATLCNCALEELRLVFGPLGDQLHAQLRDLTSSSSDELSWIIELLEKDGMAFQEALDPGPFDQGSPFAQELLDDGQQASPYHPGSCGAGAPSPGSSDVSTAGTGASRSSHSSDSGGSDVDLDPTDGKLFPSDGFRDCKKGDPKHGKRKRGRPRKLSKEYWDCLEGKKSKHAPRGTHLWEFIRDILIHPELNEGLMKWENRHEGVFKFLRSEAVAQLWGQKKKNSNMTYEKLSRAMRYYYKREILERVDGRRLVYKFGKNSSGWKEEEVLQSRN
Particulars: protein: recombinant; tags: N-terminal GST; dsDNA, one strand shown. The gist of the method:
as §1

Another assay concerns the target ETV1 (Homo sapiens, UniProt P50549 1-477). The settings on record: protein: recombinant; tags: N-terminal GST; dsDNA, one strand shown. A digest of the protocol:
as §1

HSF1, sequence (Q00613 whole entry): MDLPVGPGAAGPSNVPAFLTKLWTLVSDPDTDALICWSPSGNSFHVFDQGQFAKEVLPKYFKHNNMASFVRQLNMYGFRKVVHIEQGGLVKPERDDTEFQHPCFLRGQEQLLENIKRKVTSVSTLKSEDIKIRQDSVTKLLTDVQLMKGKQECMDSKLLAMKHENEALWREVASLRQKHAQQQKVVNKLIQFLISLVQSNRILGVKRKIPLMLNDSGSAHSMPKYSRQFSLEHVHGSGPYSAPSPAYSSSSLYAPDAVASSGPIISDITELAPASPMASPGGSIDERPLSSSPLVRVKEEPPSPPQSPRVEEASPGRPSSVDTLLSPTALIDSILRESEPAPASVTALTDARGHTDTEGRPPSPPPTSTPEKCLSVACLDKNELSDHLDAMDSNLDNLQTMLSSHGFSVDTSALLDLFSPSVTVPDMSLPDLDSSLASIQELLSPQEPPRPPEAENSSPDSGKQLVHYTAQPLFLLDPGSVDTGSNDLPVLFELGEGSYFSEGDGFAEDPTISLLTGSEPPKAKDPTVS
ETV1, sequence (P50549 whole entry): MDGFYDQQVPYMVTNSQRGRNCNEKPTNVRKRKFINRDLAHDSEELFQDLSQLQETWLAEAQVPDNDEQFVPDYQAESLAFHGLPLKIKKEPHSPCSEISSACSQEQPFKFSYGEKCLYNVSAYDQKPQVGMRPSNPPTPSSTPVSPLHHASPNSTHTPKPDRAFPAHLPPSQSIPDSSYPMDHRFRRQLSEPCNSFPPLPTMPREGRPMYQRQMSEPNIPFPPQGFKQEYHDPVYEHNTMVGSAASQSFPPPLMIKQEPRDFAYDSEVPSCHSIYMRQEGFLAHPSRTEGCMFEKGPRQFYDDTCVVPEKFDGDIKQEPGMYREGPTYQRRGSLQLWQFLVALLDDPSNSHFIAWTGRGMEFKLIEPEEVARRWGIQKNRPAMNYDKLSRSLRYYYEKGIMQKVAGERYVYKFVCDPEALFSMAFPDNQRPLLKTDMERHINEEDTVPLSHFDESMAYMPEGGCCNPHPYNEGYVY
ELF1, sequence (P32519 whole entry): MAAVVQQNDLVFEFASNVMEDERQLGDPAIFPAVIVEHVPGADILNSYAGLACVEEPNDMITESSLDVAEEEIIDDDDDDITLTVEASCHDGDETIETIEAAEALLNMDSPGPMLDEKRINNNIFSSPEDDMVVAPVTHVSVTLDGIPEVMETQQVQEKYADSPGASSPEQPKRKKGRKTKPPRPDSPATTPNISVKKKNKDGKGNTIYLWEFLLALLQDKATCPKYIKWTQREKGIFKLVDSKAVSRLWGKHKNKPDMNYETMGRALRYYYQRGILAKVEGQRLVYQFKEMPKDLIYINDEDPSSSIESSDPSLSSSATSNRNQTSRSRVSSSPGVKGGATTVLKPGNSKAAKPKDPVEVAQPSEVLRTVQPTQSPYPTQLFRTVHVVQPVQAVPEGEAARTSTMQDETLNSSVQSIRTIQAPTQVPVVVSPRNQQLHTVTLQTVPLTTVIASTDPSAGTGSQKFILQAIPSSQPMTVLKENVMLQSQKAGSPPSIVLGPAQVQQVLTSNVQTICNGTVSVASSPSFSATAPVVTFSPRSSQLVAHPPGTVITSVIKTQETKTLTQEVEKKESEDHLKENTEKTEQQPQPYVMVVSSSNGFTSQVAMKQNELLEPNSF
ETV5, sequence (P41161 whole entry): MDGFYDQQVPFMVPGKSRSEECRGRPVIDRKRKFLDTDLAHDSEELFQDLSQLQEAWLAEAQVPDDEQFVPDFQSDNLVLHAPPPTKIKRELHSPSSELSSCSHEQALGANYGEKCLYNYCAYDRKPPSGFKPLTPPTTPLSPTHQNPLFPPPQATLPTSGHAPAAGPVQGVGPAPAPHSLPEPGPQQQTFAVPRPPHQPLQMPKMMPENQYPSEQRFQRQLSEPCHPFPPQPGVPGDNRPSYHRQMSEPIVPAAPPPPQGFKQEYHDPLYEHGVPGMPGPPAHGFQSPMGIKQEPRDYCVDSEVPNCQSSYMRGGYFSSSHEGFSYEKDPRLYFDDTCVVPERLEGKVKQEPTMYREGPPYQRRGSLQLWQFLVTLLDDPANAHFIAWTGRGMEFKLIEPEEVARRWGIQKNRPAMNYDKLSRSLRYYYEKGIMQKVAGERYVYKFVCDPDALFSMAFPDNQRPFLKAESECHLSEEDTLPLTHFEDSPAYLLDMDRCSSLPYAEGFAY
ELF4, sequence (Q99607 whole entry): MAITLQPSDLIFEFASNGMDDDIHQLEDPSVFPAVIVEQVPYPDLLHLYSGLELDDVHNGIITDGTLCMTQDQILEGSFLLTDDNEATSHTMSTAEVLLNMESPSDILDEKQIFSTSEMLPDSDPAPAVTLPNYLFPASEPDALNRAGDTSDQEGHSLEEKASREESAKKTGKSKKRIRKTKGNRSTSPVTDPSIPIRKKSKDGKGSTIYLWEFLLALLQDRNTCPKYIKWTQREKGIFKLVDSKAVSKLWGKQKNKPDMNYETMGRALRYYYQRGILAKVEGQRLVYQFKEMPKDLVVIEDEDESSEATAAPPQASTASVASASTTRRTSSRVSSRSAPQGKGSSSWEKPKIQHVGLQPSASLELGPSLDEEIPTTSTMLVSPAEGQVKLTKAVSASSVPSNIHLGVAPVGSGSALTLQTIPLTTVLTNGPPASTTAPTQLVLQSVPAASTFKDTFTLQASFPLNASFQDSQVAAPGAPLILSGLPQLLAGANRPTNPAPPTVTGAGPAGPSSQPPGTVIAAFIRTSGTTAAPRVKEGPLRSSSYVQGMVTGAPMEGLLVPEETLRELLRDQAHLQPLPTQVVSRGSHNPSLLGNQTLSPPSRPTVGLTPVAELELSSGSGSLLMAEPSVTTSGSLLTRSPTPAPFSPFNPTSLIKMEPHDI
SPIB, sequence (Q01892 whole entry): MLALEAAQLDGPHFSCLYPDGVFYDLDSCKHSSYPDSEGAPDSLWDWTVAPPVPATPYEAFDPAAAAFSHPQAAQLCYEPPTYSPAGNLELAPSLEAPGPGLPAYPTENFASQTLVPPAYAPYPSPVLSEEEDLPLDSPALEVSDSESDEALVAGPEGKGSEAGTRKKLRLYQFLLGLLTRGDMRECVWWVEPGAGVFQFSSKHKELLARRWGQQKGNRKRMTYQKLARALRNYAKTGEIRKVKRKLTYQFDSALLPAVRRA

For the sequence TGGTAC, the binding signal with FLI1 is 1.18 fold enrichment (6-mer frequency, TF over GST control); with ELK1, 1.23 fold enrichment (6-mer frequency, TF over GST control); with GABPA, 1.13 fold enrichment (6-mer frequency, TF over GST control); with ERG it was 1.15 fold enrichment (6-mer frequency, TF over GST control); in the assay with ELF1, 1.17 fold enrichment (6-mer frequency, TF over GST control); with EHF, 1.13 fold enrichment (6-mer frequency, TF over GST control). The binding signal with SPI1 was 1.12 fold enrichment (6-mer frequency, TF over GST control); with SPIB, 1.27 fold enrichment (6-mer frequency, TF over GST control); with ELK3, 1.07 fold enrichment (6-mer frequency, TF over GST control); with FEV it was 1.07 fold enrichment (6-mer frequency, TF over GST control); in the assay with ETV5, 1.2 fold enrichment (6-mer frequency, TF over GST control); with HSF1 it was 1.04 fold enrichment (6-mer frequency, TF over GST control). Besides, the binding signal is 1.14 fold enrichment (6-mer frequency, TF over GST control) with SPIC; 1.08 fold enrichment (6-mer frequency, TF over GST control) in the assay with ELF4; 1.11 fold enrichment (6-mer frequency, TF over GST control) in the assay with ELK4; 1.15 fold enrichment (6-mer frequency, TF over GST control) in the assay with ETV2; 1.07 fold enrichment (6-mer frequency, TF over GST control) with ELF3; 1.19 fold enrichment (6-mer frequency, TF over GST control) with ETV1.

The values above are taken from PMC7862700, “An all-to-all approach to the identification of sequence-specific readers for epigenetic DNA modifications on cytosine”.
